From PubChem BioAssay (NCATS)
Several values for one entry are separate records, joined by “and”; a condition that tells them apart may be missing. Equal values may be shown once. Results filed as inconclusive are left out. A call without a number means that no potency is given here. Some compounds were tested as several samples or in several runs, with calls that do not always agree. Activity calls are given as the source filed them. Calls come from the whole dose curve; as a rule, active = well fitted curve in the direction sought with a large enough effect; inconclusive = small, poorly fitted or top-dose-only effect, or another doubt; inactive = no such curve, though single readings can be large; an effect the other way counts as inactive or inconclusive.

Columns and labels:
[1] = biological target: Glutathione peroxidase 1 (Homo sapiens) (UniProt P07203); test: Primary qHTS Assay for Inhibitors of Recombinant Selenoprotein Glutathione Peroxidase 1 (GPX1) (AID 1845191); note: nearly all actives have a fitted effect of over 65% in size; note: potency is the fitted concentration of half-maximal effect
Summary of the method: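 10 nM GPX1 + cpd, 30 min RT; start w/ 1 mM GSH, 0.5 mM cumene hydroperoxide, 0.5 mM NADPH, 100 nM GR, 0.01% BSA; buffer 50 mM Tris-HCl pH 7.5, 2 mM EDTA, 150 mM NaCl; Fl 340/450, 0 & 15 min.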

[2] = biological target: Phospholipid hydroperoxide glutathione peroxidase GPX4 (Homo sapiens) (UniProt P36969); test: Primary qHTS Assay for Inhibitors of Recombinant Selenoprotein Glutathione Peroxidase 4 (GPX4) (AID 1845192); note: nearly all actives have a fitted effect of over 65% in size; note: potency is the fitted concentration of half-maximal effect
Summary of the method: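 NADPH consumption, followed by fluorescence at 340/450 nm between 0 and 15 min, reports GPX4 activity via coupled glutathione reductase (100 nM). Enzyme 200 nM was pre-exposed to compound 30 min; 0.5 mM cumene hydroperoxide and 1 mM GSH served as substrates.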

[3] = Quantitative High-Throughput drug screen in 47 multiple myeloma cell lines against the NCATS MIPE library collection: FR4_PLB cell viability assay (AID 1918924; note: nearly all actives have a fitted effect of over 35% in size; note: potency is the fitted concentration of half-maximal effect)
Summary of the method: (§1)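 Luminescent ATP measurement with CellTiter-Glo gives viability, scaled between DMSO-only wells (100%) and media-only wells (0%). Cells, 500 per well, faced library compounds for 48 hours at 37C.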

[4] = Quantitative High-Throughput drug screen in 47 multiple myeloma cell lines against the NCATS MIPE library collection: Delta47_JCRB cell viability assay (AID 1918925; note: nearly all actives have a fitted effect of over 45% in size; note: potency is the fitted concentration of half-maximal effect)
Summary of the method: (§2)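 Relative luminescence from CellTiter-Glo served as the viability signal, referenced to DMSO-treated (100%) and cell-free medium (0%) controls. Treatment lasted 48 hours at 37C with 500 cells per well.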

[5] = Quantitative High-Throughput drug screen in 47 multiple myeloma cell lines against the NCATS MIPE library collection: EJM_DSMZ cell viability assay (AID 1918926; note: nearly all actives have a fitted effect of over 30% in size; note: potency is the fitted concentration of half-maximal effect)
Summary of the method: as §2

[6] = Quantitative High-Throughput drug screen in 47 multiple myeloma cell lines against the NCATS MIPE library collection: AMO1_DSMZ cell viability assay (AID 1918927; note: potency is the fitted concentration of half-maximal effect; nearly all actives have a fitted effect of over 30% in size)
Summary of the method: as §2

[7] = Quantitative High-Throughput drug screen in 47 multiple myeloma cell lines against the NCATS MIPE library collection: ARP1_JJKsccF8 cell viability assay (AID 1918928; note: nearly all actives have a fitted effect of over 40% in size; note: potency is the fitted concentration of half-maximal effect)
Summary of the method: (§3)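 ATP readout (CellTiter-Glo), 48 h drug incubation, 37 °C/5% CO2, 500 cells per well; normalisation to DMSO (100%) and media-only (0%) controls.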

[8] = Quantitative High-Throughput drug screen in 47 multiple myeloma cell lines against the NCATS MIPE library collection: Karpas620_DSMZ cell viability assay (AID 1918959); note: nearly all actives have a fitted effect of over 30% in size; note: potency is the fitted concentration of half-maximal effect
Summary of the method: as §1

[9] = Quantitative High-Throughput drug screen in 47 multiple myeloma cell lines against the NCATS MIPE library collection: KMM1_JCRB cell viability assay (AID 1918960); note: nearly all actives have a fitted effect of over 30% in size; note: potency is the fitted concentration of half-maximal effect
Summary of the method: as §3

[10] = Quantitative High-Throughput drug screen in 47 multiple myeloma cell lines against the NCATS MIPE library collection: KHM11_PLB cell viability assay (AID 1918962); note: potency is the fitted concentration of half-maximal effect; nearly all actives have a fitted effect of over 35% in size
Summary of the method: as §1

[11] = Quantitative High-Throughput drug screen in 47 multiple myeloma cell lines against the NCATS MIPE library collection: JIM3_ECACC cell viability assay (AID 1918963; note: nearly all actives have a fitted effect of over 35% in size; note: potency is the fitted concentration of half-maximal effect)
Summary of the method: as §1

[12] = Quantitative High-Throughput drug screen in 47 multiple myeloma cell lines against the NCATS MIPE library collection: INA6_PLB cell viability assay (AID 1918965; note: potency is the fitted concentration of half-maximal effect; nearly all actives have a fitted effect of over 55% in size)
Summary of the method: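 Steps: seed 500 cells per well; pin-transfer MIPE 4.0 library; incubate 48 h at 37C, 5% CO2, humidified; add CellTiter-Glo, 5 min room temperature; read luminescence.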

[13] = biological target: Luciferin 4-monooxygenase (Photinus pyralis) (UniProt P08659); test: Primary firefly luciferase (FLuc) qHTS assay for identification of artifact compounds. (AID 1845220); note: nearly all actives have a fitted effect of over 60% in size
Summary of the method: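 Compounds sat 15 min at room temperature with 10 uM luciferin and 10 uM ATP (pH 7.6 Tris acetate). Firefly luciferase (10 nM final) was then added, and luminescence was read 5 min later. Data normalized to no-enzyme and DMSO controls were Hill-fitted.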

[14] = Primary fluorescence-based thiol-reactive (MSTI) qHTS assay for identification of artifact compounds. (AID 1845221); note: nearly all actives have a fitted effect of over 65% in size; note: potency is the fitted concentration of half-maximal effect
Summary of the method: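 Thiol-reactive compounds detected by quenching of 4 uM MSTI fluorescence (525/598 nm) after 1 h room-temperature dark incubation in PBS pH 7.4, 2% DMSO. qHTS titration; percent inhibition Hill-fitted against Acetyl-MSTI/MSTI controls.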

[15] = Primary redox qHTS assay for identification of artifact compounds. (AID 1845223)
Summary of the method: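 Amplex Red (25 uM) and HRP (250 mU/mL) in HBSS, with compounds for 15 min, then 250 uM DTT for 30 min, room temperature, dark. Fluorescence 525/598 nm read; normalized to DMSO and 10 uM DA3003; Hill fit.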

[16] = tested on: Nanoluciferase (engineered Oplophorus gracilirostris luciferase); test: Primary Nanoluciferase (NLuc) qHTS assay for identification of artifact compounds. (AID 1845222); note: series mostly up to about 54 µM
Summary of the method: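 Luminescence from secreted NLuc (filtered, 1:55-diluted S16 cell medium) read 5 min after Nano-Glo substrate; compounds preincubated 15 min, RT. Hill fits of inhibition normalized to DMSO and no-enzyme.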

[17] = Quantitative High-Throughput drug screen in 47 multiple myeloma cell lines against the NCATS MIPE library collection: ARD_JJKsccE7 cell viability assay (AID 1918929; note: potency is the fitted concentration of half-maximal effect)
Summary of the method: as §2

[18] = Quantitative High-Throughput drug screen in 47 multiple myeloma cell lines against the NCATS MIPE library collection: JIM1_ECACC cell viability assay (AID 1918964; note: potency is the fitted concentration of half-maximal effect)
Summary of the method: as §2

[19] = Quantitative High-Throughput drug screen in 47 multiple myeloma cell lines against the NCATS MIPE library collection: JJN3_DSMZ cell viability assay (AID 1918966; note: potency is the fitted concentration of half-maximal effect; nearly all actives have a fitted effect of over 50% in size)
Summary of the method: as §2

Sequence of Phospholipid hydroperoxide glutathione peroxidase GPX4 (Homo sapiens) (P36969 whole entry, looked up): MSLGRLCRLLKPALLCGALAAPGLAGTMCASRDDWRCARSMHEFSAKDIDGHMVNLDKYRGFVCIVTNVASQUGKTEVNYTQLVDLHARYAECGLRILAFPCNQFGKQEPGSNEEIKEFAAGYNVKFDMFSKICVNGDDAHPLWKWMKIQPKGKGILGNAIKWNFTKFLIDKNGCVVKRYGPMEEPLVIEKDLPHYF
Sequence of Glutathione peroxidase 1 (Homo sapiens) (P07203 whole entry, looked up): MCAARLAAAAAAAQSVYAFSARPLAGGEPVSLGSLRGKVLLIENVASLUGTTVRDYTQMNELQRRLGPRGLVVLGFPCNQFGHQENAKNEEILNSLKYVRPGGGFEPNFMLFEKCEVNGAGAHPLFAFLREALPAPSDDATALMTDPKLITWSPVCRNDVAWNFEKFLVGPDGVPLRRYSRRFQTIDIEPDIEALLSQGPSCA

Row | Structure (SMILES) | Potency [1] | Potency [2] | Potency [3] | Potency [4] | Potency [5] | Potency [6] | Potency [7] | Potency [8] | Potency [9] | Potency [10] | Potency [11] | Potency [12] | Potency [13] | Potency [14] | outcome [15] | Potency [16] | Potency [17] | Potency [18] | Potency [19]
1 | COc1cc(NC(=O)c2ccc(-c3ccc(Cl)cc3)o2)cc(OC)c1 | inactive | inactive | inactive | 2.35 µM (active) | inactive | 7.43 µM (active) | inactive | 20.9 µM (active) | 16.6 µM (active) | 14.8 µM (active) | 11.8 µM (active) | 8.33 µM (active) |  |  |  |  |  |  | 
2 | CCCNC(=O)NS(=O)(=O)c1ccc(Cl)cc1 | inactive | inactive |  |  |  |  |  |  |  |  |  |  | inactive | inactive | inactive |  |  |  | 
3 | O=C(O)c1cc(-c2ccccc2)nc2ccccc12 | inactive | inactive |  |  |  |  |  |  |  |  |  |  |  | inactive | inactive | inactive |  |  | 
4 | Clc1ccc(C(c2ccc(Cl)cc2)n2cc[n+](CC(OCc3ccc(Cl)cc3Cl)c3ccc(Cl)cc3Cl)c2)cc1 (stereo unspecified) | inactive | inactive | 20.9 µM (active) | 8.33 µM (active) | 16.6 µM (active) | 16.6 µM (active) | 11.8 µM (active) | 9.35 µM (active) | 8.33 µM (active) | 10.5 µM (active) | 16.6 µM (active) |  |  |  |  |  | 11.8 µM (active) | 8.33 µM (active) | 20.9 µM (active)
5 | Cc1ccc(Nc2cc(-c3cccc(N4C(=O)c5ccccc5C4=O)c3)ncn2)cc1NS(C)(=O)=O | inactive | inactive |  | 14.8 µM (active) | 26.4 µM (active) | 18.7 µM (active) |  |  |  |  | 18.7 µM (active) | 16.6 µM (active) | inactive | inactive | inactive | inactive | 20.9 µM (active) |  | 
6 | CC(C)(C)Cn1c(N)nc2ccc(-c3[nH]c(C(C)(C)C)nc3-c3ccc(F)cc3)nc21 | 16.1 µM (active) | inactive and 9.04 µM (active) |  |  |  |  |  |  |  |  |  |  | inactive | 1.89 µM (active) | inactive | inactive |  | inactive | 
7 | O=C(Nc1ccccc1-c1cn2c(CN3CCNCC3)csc2n1)c1cnc2ccccc2n1 | inactive | inactive | 9.35 µM (active) | 4.69 µM (active) | 20.9 µM (active) |  | 23.5 µM (active) | inactive | inactive | 8.33 µM (active) | 33.2 µM (active) | 9.35 µM (active) |  | inactive | inactive | inactive | inactive | 2.96 µM (active) | 
8 | CN1C[C@H]2c3ccccc3Oc3ccc(Cl)cc3[C@@H]2C1 | inactive | inactive | inactive | inactive | inactive |  | inactive |  |  |  | inactive |  |  |  |  |  |  |  | 
9 | COc1cc(N2CCC(N3CCN(C)CC3)CC2)ccc1Nc1ncnc(Nc2ccccc2S(=O)(=O)C(C)C)n1 | inactive | inactive |  |  |  |  |  |  |  |  | 5.26 µM (active) | 14.8 µM (active) | inactive |  |  | inactive | inactive | inactive | 
